This passage reports growth results from PubChem BioAssay (NCI).

Each structure is given as a SMILES string. This is part of a sample that, as a whole, favours compounds with a hit. Of some 83,000 tested, about 20% had one in any assay.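 The test compound was applied at a single concentration to cells in 96-well plates for 48 hours, and percent growth was recorded.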 Values without a mark were called inactive. Activity calls are given as the source filed them. Rule for the calls: active = growth percent below 10; inactive = the rest.

Among the test systems are DU-145 prostate; K-562 leukemia; MALME-3M melanoma; MDA-MB-231 breast; RXF 393 renal; SF-268 CNS; SF-295 CNS; SF-539 CNS; UACC-257 melanoma; M14 melanoma.
Assay in all cases: NCI-60 one-dose screen, 48 h (100 = growth as untreated, 0 = no growth, -100 = all killed)
Conditions in all cases: 10 µM unless noted

As to `COc1cc(-c2nc3ccccc3[nH]2)ccc1OCc1nnc(-c2ccc(CC(C)C)cc2)o1`, the growth in the assay on DU-145 prostate is 94%; with K-562 leukemia, 76%; in the assay with MALME-3M melanoma it was 89.9%; with MDA-MB-231 breast, 93.4%; in the assay with RXF 393 renal it was 71.2%; in the assay with SF-268 CNS it was 99.9%. For the same compound, the growth with SF-295 CNS is 99.3%; in the assay with SF-539 CNS, 105%; with UACC-257 melanoma, 104%; in the assay with M14 melanoma it was 98.3%.

For `CCC([N+](=O)[O-])S(=O)(=O)c1ccc(C)cc1` (stereo not given), the growth in the assay with DU-145 prostate was 160%; in the assay with K-562 leukemia, 115%; in the assay on MALME-3M melanoma it was 143%; with MDA-MB-231 breast, 103%; in the assay with RXF 393 renal it was 97.1%; in the assay on SF-268 CNS, 126%. Besides, the growth in the assay with SF-295 CNS is 111%; with SF-539 CNS, 94.5%; in the assay on UACC-257 melanoma it was 102%; in the assay with M14 melanoma, 103%.

Turning to `C#CCOc1ccc2ncnc(NCc3cccc(NC(=O)CCl)c3)c2c1`, the growth was 77.9% [8.25 µM] in the assay with DU-145 prostate; 11.7% [8.25 µM] with K-562 leukemia; 57.4% [8.25 µM] with MALME-3M melanoma; 45.3% [8.25 µM] in the assay on MDA-MB-231 breast; 42.3% [8.25 µM] in the assay with RXF 393 renal; 41.9% [8.25 µM] with SF-268 CNS. In addition, the growth in the assay with SF-295 CNS was 93.9% [8.25 µM]; with SF-539 CNS it was 49.5% [8.25 µM]; with UACC-257 melanoma, 63.8% [8.25 µM]; with M14 melanoma it was 51.3% [8.25 µM].

`C=CC(=O)Nc1cccc(-c2nc(SC)nc(Nc3ccccc3OC)c2C#N)c1`: the growth is 10.8% with DU-145 prostate; 8.6% (active) with K-562 leukemia; -10.4% (active) in the assay with MALME-3M melanoma; 33.2% in the assay on MDA-MB-231 breast; 39.7% in the assay with RXF 393 renal; 53.5% with SF-268 CNS. Besides, the growth is 80.3% in the assay on SF-295 CNS, 68.6% with SF-539 CNS, 57.5% with UACC-257 melanoma and 50.4% in the assay with M14 melanoma.

As for `Cc1nc(/N=C(\N)NC(=O)Nc2cccc([N+](=O)[O-])c2)sc1C`, the growth in the assay on DU-145 prostate was 89.8%; in the assay on K-562 leukemia, 14.3%; with MALME-3M melanoma, 78.2%; with MDA-MB-231 breast, 98.8%; in the assay on RXF 393 renal, 91.4%; in the assay with SF-268 CNS it was 92.9%. For the same compound, the growth in the assay on SF-295 CNS is 83.3%; with SF-539 CNS it was 78.4%; in the assay on UACC-257 melanoma, 88.5%; in the assay on M14 melanoma, 57.1%.

With `O=c1c(F)cn(Cc2ccccc2CCl)c(=O)n1Cc1ccccc1CCl`, the growth was -51.3% (active) with DU-145 prostate; -6.67% (active) with K-562 leukemia; -28.1% (active) with MALME-3M melanoma; -19.4% (active) in the assay with MDA-MB-231 breast; -30.7% (active) with RXF 393 renal; -16% (active) in the assay on SF-268 CNS. Besides, the growth with SF-295 CNS was -62.4% (active); with SF-539 CNS, -24.1% (active); with UACC-257 melanoma it was -48.1% (active); in the assay with M14 melanoma, -63.6% (active).

`COc1cc2nc(N3CCCC3)nc(NCc3ccccc3)c2cc1OC`: the growth was 80.9% in the assay on DU-145 prostate; 1.41% (active) with K-562 leukemia; 41.2% with MALME-3M melanoma; 68.9% with MDA-MB-231 breast; 35.7% in the assay on RXF 393 renal; 87.6% in the assay on SF-268 CNS. Besides, the growth in the assay on SF-295 CNS is 71.1%; in the assay on SF-539 CNS, 52.4%; in the assay on UACC-257 melanoma, -46.6% (active); in the assay on M14 melanoma, -71.2% (active).

Consider `C(=N/Nc1ncc(-c2cc3cc(-c4ccccc4)ccc3o2)s1)/c1cccs1`, for which the growth in the assay on DU-145 prostate is 97.2%; in the assay with K-562 leukemia, 96.6%; with MALME-3M melanoma it was 97.8%; in the assay on MDA-MB-231 breast it was 109%; with RXF 393 renal, 129%; in the assay with SF-268 CNS, 102%. The growth was 98.1% in the assay with SF-295 CNS, 99.6% in the assay on SF-539 CNS, 102% in the assay with UACC-257 melanoma and 111% in the assay on M14 melanoma.

Consider `CC[C@H]1OC(=O)[C@H](C)[C@@H](O[C@H]2C[C@@](C)(OC)[C@@H](O)[C@H](C)O2)[C@H](C)[C@@H](O[C@@H]2O[C@H](C)C[C@H](N(C)C)[C@H]2O)[C@](C)(O)C[C@H](C)CN(C)[C@H](C)[C@@H](O)[C@]1(C)O`, for which the growth in the assay with DU-145 prostate was 109%; with K-562 leukemia, 108%; in the assay on MALME-3M melanoma, 92%; with MDA-MB-231 breast it was 55.2%; with RXF 393 renal, 85.5%; with SF-268 CNS, 99.1%. For the same compound, the growth in the assay with SF-295 CNS was 108%; with SF-539 CNS it was 102%; with UACC-257 melanoma, 124%; in the assay on M14 melanoma, 96.4%.

For the compound `COc1ccc(C(=O)COc2cccc(/C=C3\CSc4ccccc4C3=O)c2)cc1`, the growth in the assay on DU-145 prostate is 102%; in the assay with K-562 leukemia it was -73.4% (active); with MALME-3M melanoma, -67.2% (active); in the assay with MDA-MB-231 breast, 76.6%; in the assay with RXF 393 renal, -39.6% (active); in the assay with SF-268 CNS, 51.7%. The growth with SF-295 CNS was 38%; with SF-539 CNS, 62.5%; with UACC-257 melanoma, -35.8% (active); in the assay with M14 melanoma it was -26.3% (active).

As to `CCCCCCCCCCCCC[N+](C)(C)Cc1ccccc1`, the growth in the assay with DU-145 prostate is 0.808% (active); in the assay on K-562 leukemia, 2.97% (active); with MALME-3M melanoma, -44.7% (active); in the assay on MDA-MB-231 breast it was -55.6% (active); in the assay on RXF 393 renal it was -73.3% (active); in the assay with SF-268 CNS, -84.5% (active). Further, the growth in the assay on SF-295 CNS was 13.5%; with SF-539 CNS, -73% (active); in the assay on UACC-257 melanoma, -44.2% (active); in the assay with M14 melanoma, -66.6% (active).

`COc1ccc(S(=O)(=O)N2CCCCC2)cc1NC(=O)c1[nH]c(C)c2c1CCCCC2=O`: the growth is 61.5% in the assay with DU-145 prostate; 22% in the assay with K-562 leukemia; 45.2% in the assay with MALME-3M melanoma; 29.1% with MDA-MB-231 breast; 3.54% (active) with RXF 393 renal; 48.1% in the assay on SF-268 CNS. Moreover, the growth in the assay with SF-295 CNS was 23.9%; with SF-539 CNS, 24.9%; in the assay on UACC-257 melanoma, 32%; in the assay on M14 melanoma, 36%.
